PubChem BioAssay (EPA / NIEHS)
Values joined by “and” are separate entries in the source; they are usually repeats but may differ in a detail not shown here. Equal values may be shown once. Active and inactive are the calls of the source. The calls were made as follows: active = hit-call score of the fitted dose curve at least 0.9, where 1 is the maximum; inactive = score below 0.9.

These compounds were tested on Plasminogen activator inhibitor-1 (PAI1), SERPINE1 (gene 5054) (assay: BSK_BE3C_PAI1: BioMAP Diversity Plus: BE3C Assay for Plasminogen activator inhibitor-1 (PAI1) Biomarker Activity (AID 2283037)). Details: primary human bronchial epithelial cells; actives raise or lower the signal.
Protocol: BSK_BE3C is a cell-based, multiplexed-readout assay that uses bronchial epithelial cell, a human lung primary cell, with measurements taken at 24 hours after chemical dosing in a 96-well plate.BSK_BE3C_PAI1 is an assay component measured in the BSK_BE3C assay. It measures PAI-1 antibody related to regulation of gene expression using ELISA technology.Data from the assay component BSK_BE3C_PAI1 was analyzed into 1 assay endpoint. This assay endpoint, BSK_BE3C_PAI1, was analyzed with bidirectional fitting relative to DMSO as the negative control and baseline of activity. Using a type of binding reporter, gain or loss-of-signal activity can be used to understand changes in the signaling as they relate to the gene SERPINE1. Furthermore, this assay endpoint can be referred to as a primary readout, because this assay has produced multiple assay endpoints where this one serves a signaling function. To generalize the intended target to other relatable targets, this assay endpoint is annotated to the cytokine intended target family, where the subfamily is plasmogen activator inhibitor.
The levels of cell surface (or secreted, indicated by the prefix "s") biomarker endpoints were measured by ELISA. Overt cytotoxicity to cells in confluent adherent cultures (all systems other than the BT system) was assessed by measuring total protein levels using sulforhodamine B (SRB) staining in parallel cultures at the time of biomarker measurements, indicated as SRB endpoints. For proliferation assays for adherent cell types, individual cell types are cultured at sub-confluence and relative cell numbers quantified by SRB staining at time points optimized for each system (48 h: 3C and CASM3C systems; 72 h: BT and HDF3CGF systems; 96 h: SAg system). SRB was performed by staining cells with 0.1% SRB after fixation with 10% TCA and reading wells at 560 nm.Viability and proliferation of PBMC (T cells) was quantified by Alamar Blue reduction for the SAg and BT systems. For PBMC viability (referred to as PBMC Cytotoxicity within the assay endpoint names), cells were plated (75,000/well in a 96-well plate) and then chemical samples added for 1 h before addition of activators, SEB and TSST-1 (20 ng/mL final concentration each). Cells were incubated for 90 h. Then, Alamar Blue (20 uL/well) (Invitrogen, Cat DAL1100) was added for 6 h, and the plates were read with a fluorescence microplate reader at 546/580 nm (excitation/emission). For PBMC proliferation, cells were plated and activated as above but incubated for only 16 h prior to addition of Alamar Blue. Plates were read after 6 h.

Row | SMILES | AC50 | outcome
1 | O=C(Cl)c1cc(C(=O)Cl)cc(C(=O)Cl)c1 | 26.7 µM (active) | –
2 | C=CCOCC(O)CCl (stereo unspecified) | – | inactive
3 | O=Nc1ccc(O)cc1 | – | inactive
4 | CO[Si](OC)(OC)c1ccccc1 | – | inactive
5 | CCO[Si](CCCN=C=O)(OCC)OCC | – | inactive
6 | S=C(NC1CCCCC1)NC1CCCCC1 | – | inactive
7 | CCCCC(CC)COC(=O)c1ccccc1O (stereo unspecified) | – | inactive
8 | CCCCC/C=C\C/C=C\CCCCCCCC(=O)OC | – | inactive
9 | C/C=C\C/C=C/CCCCCCCCOC(C)=O | – | inactive
10 | CC1OC1C1CCC2(C)OC2C1 (stereo unspecified) | – | inactive
11 | C=CC=CC=CCCCCC | – | inactive
12 | CCCCCCCCCCCCCCCC[N+](C)(C)CC | 10.4 µM (active) | –
13 | Nc1ccc(N)c(Cl)c1 | 3.32 µM (active) and 2.4 µM (active) | –
14 | O=C1CCCN1CCO | – | inactive
15 | CC(C)(c1cc(Br)c(OCCO)c(Br)c1)c1cc(Br)c(OCCO)c(Br)c1 | – | inactive
16 | CCCCCCCCc1ccc(Nc2ccc(CCCCCCCC)cc2)cc1 | – | inactive
17 | N#[N+]c1ccc2c(S(=O)(=O)[O-])cccc2c1O | – | inactive
18 | COCc1c(C(C)C)nc(C(C)C)c(/C=C/[C@@H](O)C[C@@H](O)CC(=O)O)c1-c1ccc(F)cc1 | – | inactive

Row | SMILES | AC50 | outcome
19 | C=C[Si](OC(C)=O)(OC(C)=O)OC(C)=O | – | inactive
20 | c1ccc2c(c1)ccc1ncccc12 | – | inactive
21 | CCOC(=O)c1ccccc1C(=C1C=C(Br)C(=O)C(Br)=C1)c1cc(Br)c(O)c(Br)c1 | 2.48 µM (active) | –
22 | CN1C(=O)N(C)C(O)C1O (stereo unspecified) | – | inactive
23 | COc1ccc2nc(N)sc2c1 | – | inactive
24 | O=C(Nc1ccccc1SSc1ccccc1NC(=O)c1ccccc1)c1ccccc1 | – | inactive
25 | O=C(c1ccc(O)cc1)c1ccc(O)cc1O | 13.2 µM (active) and 12.6 µM (active) | –
26 | O=c1c2ccccc2oc2ccccc12 | – | inactive
27 | c1ccc2c(c1)ccc1cc3c(ccc4ccccc43)cc12 | – | inactive
28 | C=CCOc1c(Br)cc(Br)cc1Br | 20 µM (active) | –
29 | CCOc1nc(F)cc2nc(S(=O)(=O)Nc3c(Cl)cccc3C(=O)OC)nn12 | – | inactive
30 | CCCCC(CC)COCC1CO1 (stereo unspecified) | – | inactive
31 | c1ccc(-c2ccccn2)nc1 | – | inactive
32 | CC(C)C(=O)C(C)C | – | inactive
33 | C=CC(=O)OCC(Br)CBr (stereo unspecified) | – | inactive
34 | CCO[Si](C)(OCC)OCC | – | inactive
35 | CCCCNc1ccc(NCCCC)c2c1C(=O)c1ccccc1C2=O | – | inactive
36 | C#CC1(O)CC[C@H]2[C@@H]3CCC4=CCCC[C@@H]4[C@H]3CC[C@@]21C (stereo partly specified) | – | inactive
